Screening results (PubChem BioAssay)
sEH inh – inhibitors of human soluble epoxide hydrolase | recombinant human sEH enzymatic activity assay | inhibition, % at 2 µM | AID 707 | 0.34% of 91,000 active | P34913; in the data active = inhibition above about 80%
BAP1 inh – inhibitors of human BAP1 deubiquitinase; recombinant BAP1, Ub-AMC hydrolysis fluorescence kinetic; hits give low values; calls only at 20 µM; 0.48% of 72,000 active; AID 436;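 active = activity remaining at or below 50% of control, provided the compound also passes the data quality filters; inactive = the rest, including low values that fail the filters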;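 also: 100% = DMSO wells rate and 0% = substrate alone blank rate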
PLAP activator – activates human placental alkaline phosphatase; purified PLAP enzyme, luminescent substrate read-out; hits give high values; AID 696; activation fold at 20 µM; P05187; 1.2% of 96,000 active; in the data active = activation fold above about 2
Target sequence (P05187 whole entry, looked up): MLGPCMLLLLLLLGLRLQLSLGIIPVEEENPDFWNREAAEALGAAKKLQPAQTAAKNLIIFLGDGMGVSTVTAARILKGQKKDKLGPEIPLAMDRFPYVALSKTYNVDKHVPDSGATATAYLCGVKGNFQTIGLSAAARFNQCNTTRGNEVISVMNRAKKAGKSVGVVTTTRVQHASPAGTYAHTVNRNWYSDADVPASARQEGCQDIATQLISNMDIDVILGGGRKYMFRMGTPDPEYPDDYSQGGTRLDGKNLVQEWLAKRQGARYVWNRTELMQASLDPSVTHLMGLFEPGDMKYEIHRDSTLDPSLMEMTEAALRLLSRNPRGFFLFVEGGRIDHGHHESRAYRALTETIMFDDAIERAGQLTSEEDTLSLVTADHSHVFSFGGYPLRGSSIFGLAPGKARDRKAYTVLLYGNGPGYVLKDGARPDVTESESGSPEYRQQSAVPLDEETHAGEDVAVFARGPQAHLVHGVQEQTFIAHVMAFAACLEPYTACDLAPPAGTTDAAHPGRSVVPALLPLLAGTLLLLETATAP
sEH act – activators of human soluble epoxide hydrolase. purified human sEH enzymatic activity, activator screen. activation, % at 2 µM. AID 717. 0.04% of 91,000 active; in the data active = activation above about 37%
The depositor's hits bear a star; i = inactive; x = no result given; + = active, no number. Compounds with a hit are over-represented: about 1.5% of the library has one in this group of screens.

SMILES	sEH inh	BAP1 inh	PLAP activator	sEH act
Cc1nn(C(C)C(=O)NCc2ccccc2)c(C)c1[N+](=O)[O-] (stereo unspecified)	3	x	0.9	-2
O=C(Nc1ccc(Cc2ccncc2)cc1)C1CCC(N2C(=O)C3C4C=CC(C5CC45)C3C2=O)CC1 (stereo unspecified)	86*	x	0.9	-87
Cc1ccc2c(c1)N(CCC(=O)NCC1COc3ccccc3O1)C(=O)CO2 (stereo unspecified)	15	i	2.2*	-16
O=C(Nc1cccc(F)c1)NC1CC2CCCC(C1)N2C1CC1 (stereo unspecified)	84*	i	1	-84
O=C(Nc1nc(-c2cc3ccccc3oc2=O)cs1)c1ccc(S(=O)(=O)N2CCc3ccccc32)cc1	x	i	x	x
COc1ccccc1NC(=S)NNC(=O)c1cc(C)n(C)n1	6	x	2.8*	-4
O=C(/C=C/c1cc2c(cc1Br)OCO2)NCc1ccc(F)cc1	72	x	1	-71
Cc1ccccc1CN(c1ccc(C(=O)Nc2cccnc2)cc1)S(C)(=O)=O	-1	x	2.2*	0
O=C(Nc1ccccc1Cl)C1CCN(Cc2cnn(-c3ccccc3)c2-n2cccc2)CC1	24	x	2*	-24
CCc1nnc(NC(=O)c2ccc(C)c([N+](=O)[O-])c2)s1	x	i	x	x
COc1ccc(OCC(=O)N2CCN(C(=O)c3ccco3)CC2)cc1	-37	x	1	41*
COc1cc(CNc2ncn[nH]2)cc(Br)c1OC	-10	i	2.5*	8
Cn1c(C(=O)NCCCN2CCOCC2)cc2c(=O)n(C)c3ccccc3c21	x	i	1.8	x
COc1ccc(Cc2nnc(NC(=O)Cc3cccs3)s2)cc1OC	x	+	x	x
CCCCNS(=O)(=O)c1ccc2nc(SCC(=O)c3ccc(C#N)cc3)[nH]c2c1	x	i	2*	x
Cc1cc(NS(=O)(=O)c2ccc(Nc3nc(-c4sc(NC(=O)c5ccccc5)nc4C)cs3)cc2)no1	94*	x	1.8	-94
C=CCn1c(C)cc(C(=O)CSc2n[nH]c(N)n2)c1C	-21	x	2.7*	21
Cc1cc(=O)[nH]c(-n2[nH]c(C)cc2=O)n1	-4	x	2.2*	3
O=C(Nc1nccs1)c1cc2c(s1)-c1ccccc1OC2	x	x	1.1	x
CCCCNC(=O)CCC(=O)Nc1ccc2nc(N3CCOCC3)cc(C)c2c1	-10	x	1.1	10
O=C(Cc1cccs1)Nc1nnc(Cc2ccccc2)s1	10	x	x	-6
COc1ccccc1OCCCCN1CCN(c2ccccc2OC)CC1	0	x	2.2*	0
Cc1cc(Cl)c(S(=O)(=O)N2CCCCCC2)cc1OCC(=O)NC1CCCCC1	-7	x	2*	6
CCOc1cc(C2c3c(n[nH]c3C)C(=O)N2c2ccc(C)cc2)ccc1O (stereo unspecified)	-13	i	1.9	7
O=C(CN1CCN(Cc2ccccc2F)C1=O)NCc1cccnc1	-1	i	1	1
SMILES	sEH inh	BAP1 inh	PLAP activator	sEH act
c1ccc(Nc2nc3ccccc3[nH]2)nc1	-8	i	2.2*	8
Cc1nc2ccc(Cc3ccc4nc(C)n(-c5ccc(O)cc5)c(=O)c4c3)cc2c(=O)n1-c1ccc(O)cc1	x	i	x	x
O=C(CCC1CCCCC1)Nc1c[nH]c(=O)[nH]c1=O	x	i	1	x
Cc1c(C(=O)N2CCc3ccccc3C2)sc2nc(-c3ccccc3)cn12	2	i	1.3	-1
O=C(COc1ccc(C23CC4CC(CC(C4)C2)C3)cc1)Nc1cccc([N+](=O)[O-])c1	x	i	x	x
O=C(Oc1ccc(C(=S)N2CCCCC2)cc1)c1ccc([N+](=O)[O-])cc1	x	i	x	x
O=C(Nc1ncn[nH]1)c1ccc(Cl)c(S(=O)(=O)N2CCCCCC2)c1	-20	x	2.1*	22
CCOc1ccc(C(=O)Nc2ccc(Br)cn2)cc1	x	i	x	x
CC1CCCN(C(C(=O)Nc2ccc3c(c2)OCCO3)c2ccccc2)C1 (stereo unspecified)	-2	i	1.2	1
Cc1nn(C(=O)c2ccc(N3CCOCC3)c([N+](=O)[O-])c2)c(C)c1Sc1ccc([N+](=O)[O-])cc1	x	i	x	x
NC(=O)C1CCN(Cc2nc3cc(Cl)ccc3c(=O)[nH]2)CC1	-1	x	2*	-1
Cc1nn(Cc2ccc(Cl)cc2)c(C)c1NC(=O)c1c(-c2ccccc2)noc1C	-9	x	x	8
CS(=O)(=O)N1CCCC(C(=O)N2CCc3ccccc3C2)C1 (stereo unspecified)	-3	i	1.1	2
CCOC(=O)c1c(-c2ccc(C)o2)csc1NC(=O)CN1CCOCC1	4	x	1.5	-5
O=C(NCCCCNC(=O)c1cccnc1)c1cccnc1	1	i	1	-3
CCCN1CN(Cc2ccccc2)CC2=C1CC(C)(C)CC2=O	0	i	1.1	-2
COc1ccc(N2CCC(CNC(=O)Nc3cccc(OC)c3)C2)cc1 (stereo unspecified)	86*	x	0.9	-86
Cc1c(NC(=O)C(C)Sc2nnc(-c3ccccc3)o2)c(=O)n(-c2ccccc2)n1C (stereo unspecified)	-18	i	2.1*	17
CN(C(=O)CN1CCC(NC(=O)C2CCCCC2)CC1)C1CCCCC1	11	i	2*	-9
Cc1nn(CCC(=O)NNC(=S)Nc2ccc(F)cc2)c(C)c1[N+](=O)[O-]	10	x	x	-5
Clc1cccc(CSc2nc3ccncc3[nH]2)c1	-4	x	2.4*	2
Cc1ccc(S(=O)(=O)NC(CC(C)C)C(=O)Nc2nccs2)cc1 (stereo unspecified)	-3	x	2.2*	2
Cn1c(C(=O)NCCCN2CCN(c3ccccc3F)CC2)cc2c(=O)n(C)c3ccccc3c21	x	i	2.3*	x
Cc1nc2ncnn2c(N2CCN(c3cccc(C(F)(F)F)c3)CC2)c1C	x	i	2*	x
N#Cc1nc(-c2cccc(Cl)c2)oc1NCc1cccnc1	7	x	2*	-4
SMILES	sEH inh	BAP1 inh	PLAP activator	sEH act
Cc1ccccc1-c1nc(CN2CCC(C(=O)O)CC2)c(C)o1	-1	i	0.9	2
Cc1ccc2oc(-c3ccc(N=CC=Cc4cccc([N+](=O)[O-])c4)cc3)nc2c1	x	i	x	x
O=C(Nc1cc(Cl)ccc1C(=O)O)c1cccs1	x	i	x	x
COc1ccc(-c2cn3c(C)c(C(=O)N4CCc5ccccc5C4)sc3n2)cc1	x	+	x	x
CCc1c2ccc(C)n2cc[n+]1CC(C)=O	x	i	x	x
CN1CCN(C(c2ccc(F)cc2)c2nnnn2Cc2cccs2)CC1 (stereo unspecified)	x	i	1.6	x
COc1ccccc1NC(=O)CC(C)Cc1cc(C)cc(C)c1 (stereo unspecified)	x	i	x	x
CCOc1c(Br)cc(CNc2ncn[nH]2)cc1OC	7	i	1.7	-4
COc1ccc2nc(NC(=O)C(NS(=O)(=O)c3cccs3)C(C)C)sc2c1 (stereo unspecified)	2	i	2.2*	0
COc1ccc(OC)c(N(CC(=O)Nc2cccnc2)S(=O)(=O)c2ccccc2)c1	2	x	2.2*	-2
CC(Sc1nc2ccccc2s1)C(=O)Nc1nnc(C(C)C)s1 (stereo unspecified)	-39	x	1.3	37*
CC1CCCN(C(C(=O)Nc2ccc3c(c2)OCO3)c2ccccc2)C1 (stereo unspecified)	2	i	2*	2
COc1cccc(C(=O)N/N=C/c2cn[nH]c2-c2ccc(OC)cc2OC)c1	8	x	2.2*	-9
